Screening data (PubChem)
This is a sample that favours compounds with a hit; in the whole collection about 2.4% have one here.
POLI inh – inhibitors of human DNA polymerase iota. Potency, µM (doses to about 115 µM), without a hit: top-dose activity, negative = inhibition, usual class: inhibitors. 390,000 compounds, 1% hits. AID 588590. Pol iota fluorescent replication assay, 10 min
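Pol iota at 10 nM preincubated 15 min with compounds at room temperature; reaction started with fluorescent substrate, 50 nM final. Fluorescence read kinetically at 0 and 10 min; buffer-only wells as negative control.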
Pol kappa inh – DNA polymerase kappa (human) inhibition | Q9UBT6 | purified Pol kappa, fluorescent DNA synthesis assay, 10 min | Potency, µM (doses to about 107 µM), for the others: top-dose activity, negative = inhibition, actives largely listed as inhibitors | 400,000 compounds, 0.53% hits | AID 588579; note: % is set by controls: 0 for no effect and ±100 for the full control effect
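10 nM Pol kappa preincubated 15 min at room temperature with compounds, then reaction started with substrate at 50 nM final. Fluorescence read kinetically at 0 and 10 min; buffer-only wells served as negative control.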
Pol beta inh – inhibitors of human DNA polymerase beta; P06746; Pol beta primer extension/strand displacement, fluorescence kinetic; Potency, µM (top dose mostly 114 µM), without a hit: at the top dose activity change, negative = inhibition, hits mostly inhibitors; 340,000 compounds, 1.3% hits; AID 485314; note: % is set by controls: 0 for no effect and ±100 for the full control effect
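Preincubation: enzyme (10 nM) with compound, 15 min, RT. Reaction: substrate added to 50 nM final. Reads: 0 and 10 min. Analysis: normalized, Hill fit.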
TDP1 block – inhibitors of human tyrosyl-DNA phosphodiesterase TDP1; Q9NUW8; recombinant TDP1, AlphaScreen DNA substrate cleavage; Potency, µM (titrated, usually from 130 µM), for the others: at the top dose activity change, negative = inhibition, hits mostly inhibitors; 350,000 compounds, 0.28% hits; AID 485290; note: % is set by controls: 0 for no effect and ±100 for the full control effect; nearly all actives have a fitted effect of over 40% in size
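Recombinant human Tdp1 (E. coli-expressed, 1 nM final) preincubated with compounds 15 min at room temperature, then 5'-biotin/3'-phosphotyrosine-FITC DNA substrate (15 nM final) added for 5 min. AlphaScreen beads (10 ug/ml final) added 10 min; cleavage lowers signal.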
POLH inh – inhibitors of human DNA polymerase eta | Q9Y253 | recombinant Pol eta, fluorescent DNA replication assay | Potency, µM (titrated, usually from 114 µM), inactives show at the highest dose activity change, negative = inhibition, most hits filed as inhibitors | 390,000 compounds, 1.2% hits; note: % is set by controls: 0 for no effect and ±100 for the full control effect
Target sequence (Q9Y253 whole entry, looked up): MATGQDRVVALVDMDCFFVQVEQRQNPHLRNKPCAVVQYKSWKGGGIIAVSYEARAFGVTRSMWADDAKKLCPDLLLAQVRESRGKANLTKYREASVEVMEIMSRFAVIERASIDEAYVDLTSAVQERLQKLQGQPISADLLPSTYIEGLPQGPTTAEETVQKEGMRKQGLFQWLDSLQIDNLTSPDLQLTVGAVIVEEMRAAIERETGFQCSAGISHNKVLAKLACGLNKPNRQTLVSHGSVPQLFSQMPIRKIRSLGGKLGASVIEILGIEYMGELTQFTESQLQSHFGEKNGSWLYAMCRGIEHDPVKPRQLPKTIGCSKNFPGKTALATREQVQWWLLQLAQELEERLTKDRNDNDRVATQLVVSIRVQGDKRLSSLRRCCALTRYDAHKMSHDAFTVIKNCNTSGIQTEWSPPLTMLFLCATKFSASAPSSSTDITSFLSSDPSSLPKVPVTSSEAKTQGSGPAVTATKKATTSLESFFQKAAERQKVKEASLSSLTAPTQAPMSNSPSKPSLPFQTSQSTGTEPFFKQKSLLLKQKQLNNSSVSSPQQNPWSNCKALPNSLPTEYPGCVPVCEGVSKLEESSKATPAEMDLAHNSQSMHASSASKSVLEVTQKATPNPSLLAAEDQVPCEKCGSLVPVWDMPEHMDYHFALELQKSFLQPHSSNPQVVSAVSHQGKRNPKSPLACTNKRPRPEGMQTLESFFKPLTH
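Pol eta at 10 nM preincubated with compounds 15 min at room temperature; reaction started with fluorescent substrate (50 nM final) and read kinetically at 0 and 10 min.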
TbPGK inh – blocks T. brucei phosphoglycerate kinase; shares compounds with Pol kappa inh; TbPGK coupled GAPDH assay, Kinase-Glo luminescence; Potency, µM (highest dose often 57.5 µM), for the others: top-dose activity change, negative = inhibition, most hits filed as inhibitors; 500 compounds, 79% hits; note: % is set by controls: 0 for no effect and ±100 for the full control effect; nearly all actives have a fitted effect of over 65% in size
Pol iota confirm – Confirm cherry-picked inhibitors of human polymerase iota; shares compounds with Pol kappa inh; Pol iota primer extension, TAMRA/BHQ fluorescence; Potency, µM, hits mostly inhibitors; 1,500 compounds, 77% hits
Starred values were filed as active, the others as inactive; ? = inconclusive; · = no result given; [ ] = remark or other dose. Calls come from the whole dose curve; as a rule, active = well fitted curve in the direction sought with a large enough effect; inconclusive = small, poorly fitted or top-dose-only effect, or another doubt; inactive = no such curve, though single readings can be large; an effect the other way counts as inactive or inconclusive. Potency is the fitted concentration of half-maximal effect.

SMILES | POLI inh | Pol kappa inh | Pol beta inh | TDP1 block | POLH inh | TbPGK inh | others
O=C(O)CCCN1C(=O)/C(=C/c2ccc(-c3nc4ccccc4s3)o2)SC1=S | ? | 50µM* | 13µM* | -3% | 3.2µM* | ?
COc1ccc(-c2c(C)c3ccc(O)cc3oc2=O)cc1OC | 28% | -11% | -4% | 1% | -18% | ·
COc1c(O)c(=O)n2c3ccccc3c3ccnc1c32 | ? | -14% | · | · | -26% | · | Pol iota confirm=4.7*
O=c1c2ccccc2cnn1-c1nc2ccccc2[nH]1 | 25% | 2%[60.1 µM] | 20% | -3% | -8% | 5.8µM*
COc1ccc(CCNC(=O)CCCn2c(=O)c3ccccc3n(Cc3ccccc3)c2=O)cc1OC | -24% | -11% | -2% | -5% | -7% | ·
CCOc1ccc(-c2ccc(SC)nn2)cc1 | 133% | -7% | 13% | 4% | -16% | 8.2µM*
O=C(CCS(=O)(=O)c1cc(Br)cc2c1N(C(=O)C1CC1)CC2)Nc1ccc(F)cc1 | 25% | 19% | 14% | 0% | -12% | ·
C/C(CCc1ccco1)=N/NC(=O)CCC(=O)Nc1ccc(Br)cc1 | 26% | 3% | -3% | -2% | -11% | ·
O=C(CCS(=O)(=O)c1nc(-c2ccc3c(c2)OCO3)cc(C(F)(F)F)n1)Nc1ccccc1C(F)(F)F | ? | 5% | -10% | 3% | -20% | ·
COc1ccc(C2=CC3=C(Br)C(=O)C(C)(OC(=O)C4CCCC4)C(=O)C3=CO2)cc1 (stereo not drawn) | 40µM* | 79µM* | 35µM* | 2% | 45µM* | 9.2µM*
CC(=O)Nc1ccc(/C=N/Nc2nc3ccccc3s2)cc1 | 74% | 13% | 1% | 5% | -7% | ·
Cc1cc2c(s1)c1cnn(Cc3ccc(S(C)(=O)=O)cc3)c(=O)c1n2C | · | · | · | -1% | · | ·
CS(=O)(=O)Oc1ccc(Br)c2cccnc12 | 29% | -1% | 30% | 5% | -13% | ·
CCCCn1c(SCC(=O)c2ccccc2)nc2ccsc2c1=O | 165% | -3% | 1% | 3% | -20% | ·
Fc1ccccc1Nc1nc2ccccc2o1 | 9% | -6% | 0% | · | 0% | 18µM*
CC1(C)CCCN(C(=O)c2coc(=O)c(Br)c2)C1 | 10µM* | 14µM* | 0.45µM* | 6.3µM* | 0.89µM* | 0.82µM*
COc1ccccc1-c1ccc(C(=O)O)o1 | -2% | -9% | 3% | ? | -8% | ·
Cc1cc(I)ccc1Nc1nc(NCCN2CCOCC2)nc(N2CCOCC2)n1 | 8% | -13% | · | · | · | ·
Cc1ccc(-c2cc(C(=O)N/N=C/c3c(C)nn(C)c3C)c3ccccc3n2)cc1C | 22µM* | 3% | ? | -1% | ? | · | Pol iota confirm=?
COc1ccc(-c2ccc3oc(-c4ccc(OC)cc4)c(C#CCCO)c3c2)cc1 | 35µM* | 8% | · | · | 45µM* | · | Pol iota confirm=38*
O=C(O)c1ccc(-c2ccc(/C=C3\NC(=O)N(Cc4ccc(Cl)cc4)C3=O)o2)cc1Cl | 1.4µM* | 4.5µM* | 4.5µM* | ? | 1.3µM* | 5.8µM*
C=CC[C@](C)(O)c1ccccc1 | · | · | · | 2% | · | ·
COc1ccccc1C(=O)Nc1nc2ccccc2[nH]1 | 3% | -2% | 24% | -5% | -18% | 5.8µM*
O=C(C[n+]1cc(Br)cc(Br)c1)c1ccc2c(c1)CCCC2 | 20% | -18% | · | · | · | ·
COc1ccccc1CNC(=O)CSc1ccsc1[N+](=O)[O-] | ? | -16% | ? | 5% | -5% | ·
O=C(Nc1cccc(S(=O)(=O)N2CCOCC2)c1)c1ccc2ccccc2n1 | 7% | 5% | 1% | 1% | -6% | ·
O=C(N/N=C/c1c(O)ccc2ccccc12)c1ccc(Br)o1 | 101% | 0% | 13µM* | ? | ? | 18µM*
